The record followed here is PubChem BioAssay (NCI).

About 83,000 compounds went through this panel and 20% of them were active in at least one assay; those are over-represented in the sample as a whole.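 Negative percent growth values reflect cell death: -40 means 40% of the cells present at the start died, and -100 means all died.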 Unmarked numbers belong to inactive results. Activity calls are given as the source filed them. How the source made its calls: active means growth percent below 10; inactive means the rest.

This test deals with HL-60(TB) leukemia. Put plainly: NCI-60 one-dose screen, 48 h (100 = growth as untreated, 0 = no growth, -100 = all killed). Conditions: 10 µM unless noted.
Turning to `CCCCCCCCCCCCCCCC[N+]1(CC)CCCC1`, the growth is -69.9% (active). The value for `Cc1ccc(/C(CS(=O)(=O)c2ccc(C)cc2)=N\O)cc1` was 99%; that for `CCCCC(=O)Nc1c(C(=O)Nc2ccccc2)sc2nc3c(cc12)C(OC(=O)CCCC)CCC3` (stereo not given) was 99.3%; that for `O=[N+]([O-])CC(O)c1ccccc1` (stereo not given) was 99.4%.

`C#CCOc1cccc(Nc2ncnc3c2ncn3C2CCN(C(=O)CCl)C2)c1` (stereo not given): the growth is -56.3% (active). The value for `O=c1c2c(c3ccccc3n1-c1ccccc1)NC(=S)NC2c1ccc(Cl)cc1` (stereo not given) was 22.1%; that for `CSc1ccccc1C#C/C=C\C#Cc1ccccc1N1CCCC1=O` was -33.4% (active). For `CC/C=C\C[C@H](O)C/C=C1/C(=O)C=C[C@@H]1C/C=C\CCCC(N)=O` the value was -30.9% (active); for `CC/C=C\C[C@H](O)C/C=C1/C(=O)C=C[C@@H]1C/C=C\CCCCO`, 36.4%; for `NS(=O)(=O)c1ccc(C(=O)N=Nc2c(O)[nH]c3ccc(Cl)cc23)cc1`, 102%. For `C=C1C(=O)O[C@H]2[C@H]1CC/C(C(=O)NCCCCCCCCNC(=O)/C1=C/CC[C@@]3(C)O[C@H]3[C@H]3OC(=O)C(=C)[C@@H]3CC1)=C\CC[C@@]1(C)O[C@@H]21`, the growth is 6.59% (active). For `Nc1ccc2ccccc2c1-c1c(N)ccc2ccccc12` the value was 2.94% (active).

As for `Cc1nc2sc(C(=O)Nc3cccc(Br)c3C)c(N)c2cc1C(O)c1ccccc1` (stereo not given), the growth was -46.6% (active). The value for `CCCCCCN=C(N)CCCCCCCCCCC(N)=NCCCCCC` was 55.1%; that for `O=C(Nc1ncc(Cc2ccccc2)s1)c1ccc2c(c1)OCCO2` was -48.6% (active).

As to `CCc1ccc(NC(=O)N[C@@H](Cc2cc(F)cc(F)c2)C(=O)N[C@@H]2C(=O)N3C[C@H](O)C[C@H]3C(=O)N3CCOC[C@H]3C(=O)N[C@@H](C)C(=O)N3C[C@H](C)C[C@H]3C(=O)O[C@H]2C)cc1`, the growth was 23.8%. For `COc1ccc(NC(=O)c2sc3nc(C)c(C(O)c4ccccc4)cc3c2N)cc1` (stereo not given) the value was -51.9% (active). The value for `O=C(N/N=C/c1ccc(Cl)cc1)c1ccc(Cc2n[nH]c(=O)c3cccnc23)cc1` was 100%; that for `COc1ccc(/C=N/C2=C(C#N)C(c3ccc(OC)cc3)c3ccc4ccccc4c3O2)cc1` (stereo not given) was 63.4%.

Take `O=c1cc(N/N=C/c2ccc(F)cc2)c2cc(Cl)ccc2[nH]1`: the growth was -9.23% (active).

As to `CC1(C)CC[C@]2(CO)CC[C@]3(C)[C@H](CC[C@@H]4[C@@]5(C)CCCNC(C)(C)[C@@H]5CC[C@]43C)[C@H]2[C@H]1O`, the growth is 57.8%.

`Cc1c(Cn2c(C)nc3c(C(=O)O)cc(N4CCOCC4)cc32)cccc1C(F)(F)F`: the growth is 78.6%.

In the case of `CC(C)(C)c1cc(-c2nc3ccc(N4CCN(CCO)CC4)cc3[nH]2)cc(C(C)(C)C)c1O`, the growth was 63.5%. For the compound `O=[N+]([O-])c1ccc(N/N=C(\C(=N/Nc2ccc([N+](=O)[O-])cc2[N+](=O)[O-])c2ccccc2)c2ccccc2)c([N+](=O)[O-])c1`, the growth was 80.5%.

Take `CCn1c(Sc2nnc(Nc3ccccc3)s2)nc2c1c(=O)n(C)c(=O)n2C`: the growth is 113%.

On to `COc1cc(N=Nc2cc(Cc3ccc(N(C)C)cc3)c(N)cc2N(C)C)c2ncccc2c1`, for which the growth is -55.5% (active). Regarding `Clc1ccccc1/C=N\Nc1ccccn1`, the growth was 98.1%. For `CC1=C(C(=O)c2ccccc2)C(c2ccc3c(c2)OCO3)NC(=S)N1` (stereo not given) the value was 2.6% (active); for `CCOC(=O)c1cc(C(=O)c2cc(OC)cc(OC)c2)n2ncc3ccccc3c12`, -8.3% (active). Turning to `COC(c1ccccc1)C(Br)C(=O)c1ccccc1` (stereo not given), the growth was 79.1%. On to `C/C(Cc1ccc(Cl)cc1)=C(\c1ccc(OCCN2CCCCCC2)cc1)c1ccc(OC(=O)C2CCCCC2)cc1`, for which the growth was 17.6%. The value for `COc1ccc(Cn2cc3c(c2-c2ccccc2)CC(C)(C)c2cnoc2-3)cc1` was 16.7%. The value for `COc1ccc(C(=O)/C=C/c2c(Cl)c3c(c(OC)c2Cl)OCC(=O)N3)cc1` was 13.8%; that for `COc1ccc(OC)c(NC2=C(SCCc3ccccc3)C(=O)c3ccccc3C2=O)c1` was 93.4%; that for `Cc1[nH]c(/C=C2\C(=O)Nc3ccc(F)cc32)c(C)c1C(=O)NC[C@H](O)CN1CCOCC1` was 4.41% (active). For `CCCCCCCCCCCCOc1ccccc1C=O` the value was 89.9%; for `COc1cc(C(=O)c2cnc(-c3c[nH]c4cccc(C)c34)[nH]2)cc(OC)c1OC`, -14.9% (active); for `Cc1nnc(-c2ccc3c(c2)nc(/C=C/c2ccccc2)n3C2CCCCC2)o1`, 65.3%. For the compound `C/C=C/C1=CN2C(=O)c3cc(OC4OC(C)C(NC)C(C)(O)C4O)c(C)cc3N=C[C@@H]2C1` (stereo not given in full), the growth was -4.41% (active). As for `COc1ccc(-c2nc(C#N)c(NCC(c3ccco3)N3CCCC3)o2)cc1` (stereo not given), the growth is -14.1% (active).
